Only a sample is shown.
aSyn UTR act – Activators via SNCA 5'UTR binding, MLPCN; hit rate 7.1% among 300,000; activity score, % (tested at 7.5 µM), hits read low; AID 1814, 2009; alpha-synuclein 5'UTR reporter, activators screen; in the data active = activity score below about -60%
Numbers stand for hits; - = inactive.

SMILES | aSyn UTR act
Oc1c(N=NC(=S)Nc2ccccc2F)c2ccccc2n1Cc1ccccc1 | -
Cn1/c(=N\NC(=O)C2CCCCC2)sc2ccccc21 | -141
O=C(Nc1ccc(N2CCCCC2)cc1)c1cncc(Br)c1 | -128.4
CCOC(=O)c1ccc(-c2ccc(/C=N/NC(=O)Cc3nnc(N)s3)o2)cc1 | -82.9
COc1cccc2c(=O)c(C(=O)NCc3cccs3)c[nH]c12 | -139
CC(C)C(=O)Nc1ccc2oc(-c3cc(F)c(F)cc3Cl)nc2c1 | -153.7
CN(C)CCNc1ncnc2c1cnn2-c1ccc(Cl)cc1 | -93
Cc1cc(OCC(=O)N(C)C2CCCCC2)cc(C)c1Cl | -68
Clc1ccc(/C=N/NC2=Nc3cccc4cccc2c34)cc1 | -190.6
Nc1ccc(C(=O)Nc2ccc(NC(=O)c3ccco3)c(O)c2)cc1 | -81.6
O=C(/C=C/c1ccc(S(=O)(=O)NCc2ccco2)cc1)NCc1ccccc1Cl | -72.3
C/C(=N\NC(=O)c1ccoc1C)c1ccc(Br)s1 | -64.9
CCCN(CC(=O)Nc1cc(Cl)ccc1Cl)C(=O)/C=C/c1ccco1 | -67.7
CSc1ccccc1OCc1cc(C(=O)NCc2cccc(C)n2)no1 | -112
Cc1ccc(-c2nc3cc(C)ccc3o2)cc1 | -
COc1ccc2nc(NC(=O)c3cc(C)oc3C)sc2c1 | -140.5
CCS(=O)(=O)c1nc(S(=O)(=O)c2ccc(C)cc2)c(N2CC(C)OC(C)C2)s1 (configuration not stated) | -105
Cc1ccc(OCC(=O)N2CCOCC2)cc1C | -68.0
CC(=O)c1c(C)[nH]c(C(=O)NCCC2=CCCCC2)c1C | -156
Cc1ccc(NC(=O)c2cccs2)cc1 | -145.2
COc1ccnc(Oc2ccc3ccccc3c2)c1C#N | -74
O=c1c2ccccc2nnn1CSc1nc2ccccc2[nH]1 | -173.2
COc1ccc(NC(=O)n2nc(OC(=O)c3cccs3)cc2N)cc1 | -84
Cn1c(SCc2nc3ccccc3s2)nnc1-c1cccs1 | -67.1
COc1cccc(NC(=O)COc2ccc3c(c2)CCC3)c1 | -65
SMILES | aSyn UTR act
CCC(NC(=O)Nc1nnc(C(F)(F)F)s1)(C(F)(F)F)C(F)(F)F | -
CC1(C)C(=O)Nc2ccccc2N1C(=O)Cn1ncc(Cl)c(Cl)c1=O | -167.1
CCOC(=O)C1=C(COC(=O)c2cccc(N(C)C)c2)NC(=O)NC1C (configuration not stated) | -136
COc1ccc(-c2csc(NC(=O)COC(=O)C3=COCCO3)n2)cc1 | -128.2
COc1ccc(-c2csc(NC(=O)c3ccco3)n2)cc1 | -240.7
COc1ccc(C2/C=C\CN(C(=O)Nc3ccc(C(F)(F)F)cc3)CC(=O)N2Cc2ccc(F)cc2)cc1 (configuration not stated) | -
O=C(O)CCCN1C(=O)/C(=C/c2ccc(-c3nc4ccccc4s3)o2)SC1=S | -75.6
O=C(Nc1cc(Br)ccc1O)c1cc(-c2ccccc2)on1 | -131
CC(=O)c1cc(-c2ccccc2)n(CC(=O)NC2CCCC2)c1C | -64.9
CN1C/C(=C\c2ccc(N3CCOCC3)cc2)C(=O)/C(=C/c2ccc(N3CCOCC3)cc2)C1 | -426.5
C/C(=N/NC(=O)c1ccc(C)s1)c1cccc(NC(=O)COc2ccc(Cl)cc2Cl)c1 | -125.7
COc1ccc(-c2cc3ccc(O)cc3oc2=O)cc1 | -64
COc1ccccc1C(=O)Nc1nnc(C)s1 | -211.3
CCOc1ccc2[nH]c(C(=O)N/N=C/c3ccc(OC)cc3)cc2c1 | -
Cn1c2c(c(=O)[nH]c1=O)C(c1ccc(O)cc1)C1=C(N2)c2ccccc2C1=O (configuration not stated) | -67
O=C(Nc1nc(-c2nc3ccccc3s2)cs1)c1ccc(S(=O)(=O)N2CCOCC2)cc1 | -75
COc1ccc(-c2cn3cccnc3n2)cc1NS(=O)(=O)c1ccccc1 | -98.0
COc1cccc(Nc2nnc(SCc3nc4ccccc4s3)s2)c1 | -208
OCc1ccccc1OCCCOc1cccc2cccnc12 | -83
Cn1nc(-c2ccccc2)nc1-c1ccccc1 | -65.5
CN(C)/C=C(\C#N)C(=O)Nc1ccccc1 | -73.5
COC(=O)c1ccc(COC(=O)c2ccc(SC)cc2OC)cc1 | -115
Cn1c(C(=O)NCc2cccs2)cc2oc3ccccc3c21 | -261
CCOc1ccc(OCc2cccc(C(=O)O)c2)cc1 | -
Cc1cc(C)cc(C(=O)Nc2nc3ccccc3[nH]2)c1 | -139
SMILES | aSyn UTR act
Cc1ccc(Nc2nc(Cl)c(C=O)s2)cc1Cl | -115
Cc1ccccc1-c1nc(Cc2ccccc2)no1 | -129
O=C(COc1ccccc1F)Nc1ccc2c(c1)OCCO2 | -75
O=C(Nc1nc2ccccc2[nH]1)c1cc(F)cc(F)c1 | -148
Brc1ccc(N=Cc2ccccn2)cc1 | -73
CC1CCc2c(sc3nc(CSc4n[nH]c(N)n4)[nH]c(=O)c23)C1 (configuration not stated) | -92
O=C(c1ccccc1)N1CCN(CC#Cc2ccccc2)CC1 | -66
Fc1ccc(F)c(C2=NNC(=NCC3CCCO3)SC2)c1 (configuration not stated) | -118
O=C(N/N=C/C(Cl)=C/c1ccccc1)c1ccccn1 | -66
O=S(=O)(NCc1cn2ccccc2n1)c1cccs1 | -63.8
COc1ccc(C(=O)C(CN2CCCC2)c2ccccc2)cc1 (configuration not stated) | -112

Source: PubChem
